Experimental data as given in PubChem BioAssay.
Entries with a potency or affinity are not part of this list. A number with no mark means an inactive call. How the calls were made is not given here.

Assay: HepG2 cell cytotoxicity, dose response, cytotoxicity control, plate reader, cherry-pick, antagonist series (AID 743416);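 further: 0% = neutral control wells and -100% = positive control wells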
Settings: series mostly up to 26 µM; activity change, negative = cytotoxicity: at the top concentration

SMILES | activity change, negative = cytotoxicity [%]
C[C@H](CO)N1C[C@H](C)[C@H](CN(C)C(=O)Nc2cccc3ccccc23)OCCCC[C@H](C)Oc2ccc(NC(=O)NC3CCCCC3)cc2C1=O | 0.778
O=C(c1cc(-c2ccc(Cl)cc2Cl)on1)N1CCOCC1 | -0.47
O=C(O)c1ccc(-c2noc(-c3ccccc3Cl)n2)cc1 | 75.1
O=C(NCCc1ccccc1)c1ccc2c(c1)OCO2 | 13.4
O=C(CN1CCOc2ccccc21)NCc1ccc(F)cc1 | 2.54
O=C(Nc1ccc(Cl)c(S(=O)(=O)N2CCOCC2)c1)c1ccc2c(c1)OCCO2 | -16.1
OC1CCC(Nc2ccn3nc(-c4cccc(OCc5ccccc5)c4)cc3n2)CC1 (stereo not drawn) | 17.8
Cc1ccc(C(=O)CN2C(=O)c3ccccc3S2(=O)=O)cc1 | 17.3
